Assay outcomes as filed in PubChem BioAssay.
An excerpt weighted towards active compounds, which were near 5.9% of everything screened.
ALR H2O2 inh = inhibitors of human ALR sulfhydryl oxidase, primary screen, biochemical, H2O2 detection, HRP-luminol luminescence, single point; FAD-linked sulfhydryl oxidase ALR (Homo sapiens), P55789; purified ALR, DTT oxidation; inhibition, % (test concentration not listed); 3.8% of 290,000 active; AID 485317, 2010;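 active = mean replicate inhibition above about 79%, with every replicate also reaching it, limit read from the data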
LANA-H2B inh = blockers of LANA interaction with H2A/H2B – biochemical, FP readout, HTS, primary screen; Protein LANA1 (Human herpesvirus 8 type P (isolate GK18)), Q9QR71; cell-free LANA-H2A/H2B peptide, fluorescence polarization; inhibition, % (no concentration beside the values); 0.6% of 320,000 active; AID 2629, 2010; in the data active = inhibition mostly above about 10%, no sharp cut-off; inactive = mostly below about 6.7%
rCAG RNA binder = binders of r(CAG) RNA repeats, primary screen, biochemical, fluorescence; r(CAG) RNA repeat, TO-PRO-1 dye displacement fluorescence; inhibition, % at 3 µM; 1.3% of 370,000 active; AID 651821, 2012;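 active = inhibition above the plate cutoff, the mean of all test compounds on that plate plus 3 SD, cut at about 35% in these data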;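 also: 0% = DMSO alone and 100% = 100 µM mitoxantrone as full dye displacement; higher means more dye released from RNA so lower well fluorescence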
Rtt109 HAT inh = inhibitors of C. albicans Rtt109/Vps75 HAT, primary screen, biochemical, ThioGlo CoA-SH fluorescence, plate reader. Histone acetyltransferase RTT109 (Candida albicans (strain SC5314 / ATCC MYA-2876)), …. purified Rtt109/Vps75, 4 h. inhibition, % at 34.9 µM. 0.16% of 330,000 active;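 active = inhibition of at least 50% in every replicate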
ABHD5 PLIN5 PPI = ABHD5-PLIN5 interaction inhibitors, primary screen, cell lysate, split luciferase complementation, luminescence; Perilipin-5 (Homo sapiens) + 1-acylglycerol-3-phosphate O-acyltransferase ABHD5 (Homo …; Split G. princeps luciferase complementation, 4 h; inhibition, % at 4 µM; 0.78% of 360,000 active; AID 602281, 2012;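 active = inhibition above the mean inhibition across every tested compound plus 3 SD, cut at about 22% in these data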;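 also: 0% = DMSO only wells and the 100% control is not disclosed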
Target sequence (Q00G26 whole entry, looked up): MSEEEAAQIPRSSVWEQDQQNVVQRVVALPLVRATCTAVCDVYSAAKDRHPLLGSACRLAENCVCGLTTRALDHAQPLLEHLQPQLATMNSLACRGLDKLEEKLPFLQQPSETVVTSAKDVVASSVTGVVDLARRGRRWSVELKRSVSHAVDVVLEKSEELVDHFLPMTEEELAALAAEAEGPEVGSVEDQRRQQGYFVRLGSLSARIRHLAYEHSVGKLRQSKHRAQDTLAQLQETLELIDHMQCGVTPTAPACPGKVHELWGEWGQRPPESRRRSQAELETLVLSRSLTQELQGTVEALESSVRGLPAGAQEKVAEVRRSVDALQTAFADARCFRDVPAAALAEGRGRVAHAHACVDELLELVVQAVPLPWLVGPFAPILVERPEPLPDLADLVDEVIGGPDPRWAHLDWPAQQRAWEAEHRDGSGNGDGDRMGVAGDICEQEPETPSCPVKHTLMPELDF
Target sequence (Q8WTS1 whole entry, looked up): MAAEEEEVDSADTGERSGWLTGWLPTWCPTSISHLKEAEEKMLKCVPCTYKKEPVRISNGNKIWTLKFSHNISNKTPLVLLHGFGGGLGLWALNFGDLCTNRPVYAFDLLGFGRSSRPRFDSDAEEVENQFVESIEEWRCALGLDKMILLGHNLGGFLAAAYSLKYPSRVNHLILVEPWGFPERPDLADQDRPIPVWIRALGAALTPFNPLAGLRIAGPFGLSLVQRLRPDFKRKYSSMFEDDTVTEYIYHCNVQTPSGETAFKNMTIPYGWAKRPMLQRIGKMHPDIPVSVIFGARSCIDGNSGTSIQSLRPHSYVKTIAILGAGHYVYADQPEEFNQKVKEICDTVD
PRMT1 FP inh = PRMT1 methyltransferase inhibitors, primary screen, biochemical, fluorescence polarization; Protein arginine N-methyltransferase 1 (Homo sapiens), Q99873; recombinant PRMT1, activity-based probe fluorescence polarization; inhibition, % at 2.79 µM; 1.3% of 370,000 active; AID 652257, 2013;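 active = inhibition above about 21% made by adding two undisclosed values, limit read from the data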
rCAG bind conf = small molecules binding CAG repeat RNA – biochemical, fluorescence, confirmation | 70% of 4,300 active | shares compounds with rCAG RNA binder | r(CAG) RNA repeat, TO-PRO-1 dye displacement fluorescence | inhibition, % at 3 µM;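 active = inhibition above a per-plate cutoff, the mean inhibition of sample wells plus 3 SD, cut at about 35% in these data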;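 also: loss of TO-PRO-1 fluorescence as compound displaces dye from 1x1 AA loop RNA; 0% = DMSO only wells and 100% = 100 µM mitoxantrone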
DNA CAG counter = displacement of TO-PRO-1 from CAG DNA duplex, counter-screen for rCAG RNA repeat binder project, biochemical, fluorescence, TO-PRO-1 dye, d(CAG) DNA oligo | shares compounds with rCAG RNA binder | d(CAG) DNA oligo TO-PRO-1 dye displacement | inhibition, % at 3 µM | 94% of 4,300 active;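 active = inhibition above its plate's cutoff, the mean test-well inhibition plus 3 SD, cut at about 4.8% in these data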;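 also: 0% = DNA dye mix with DMSO and 100% = 100 µM mitoxantrone; hits displace the dye from DNA and so lower well fluorescence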
An asterisk follows results filed as active.

What do the screens show for `NC(Cc1ccccc1)[P+](=O)O` (stereo not drawn)?
rCAG RNA binder: 0.9; PRMT1 FP inh: 2.6

What do the screens show for `N#CC1c2ccccc2-n2nncc2CN1C(=O)c1ccc([N+](=O)[O-])o1` (stereo not drawn)?
rCAG RNA binder: 0.5; PRMT1 FP inh: 2.5

What do the screens show for `COc1ccc(CN2C(=O)NC(=O)/C(=C\c3cc(OC)c(OC)c(OC)c3)C2=O)cc1`?
ALR H2O2 inh: 5.0; LANA-H2B inh: -0.7; rCAG RNA binder: 20.6; Rtt109 HAT inh: 10.0; ABHD5 PLIN5 PPI: 11.3; PRMT1 FP inh: 8.3

What do the screens show for `COc1ccc(Cn2c(O)c(/C=N/NC(=O)c3ccccc3O)c(=O)[nH]c2=O)cc1`?
ALR H2O2 inh: 8.4; LANA-H2B inh: -1.3; rCAG RNA binder: 90.9*; Rtt109 HAT inh: -3.5; ABHD5 PLIN5 PPI: 3.4; PRMT1 FP inh: 7.0; rCAG bind conf: 76.3*; DNA CAG counter: 36.5*

Results for O=C(N1CCCCCC1)N1CC1 ?
rCAG RNA binder: -2.0; Rtt109 HAT inh: 0.3; ABHD5 PLIN5 PPI: 7.1; PRMT1 FP inh: 0.5

Results for O=C(Cn1ncc2ccsc2c1=O)N1CCC2(CC1)OCCO2 ?
ALR H2O2 inh: -6.1; LANA-H2B inh: -0.8; Rtt109 HAT inh: -5.7; ABHD5 PLIN5 PPI: 8.8

What do the screens show for `CCOc1cccc(N2C(=O)/C(=C/c3ccco3)C(=O)NC2=S)c1`?
LANA-H2B inh: -2.6; rCAG RNA binder: 69.3*; Rtt109 HAT inh: 8.6; ABHD5 PLIN5 PPI: 3.9; PRMT1 FP inh: 20.1; rCAG bind conf: 68.4*; DNA CAG counter: 35.2*

What do the screens show for `CCOC(=O)c1[nH]c2ccc(OC)cc2c1C(SCC(=O)O)c1ccc(C(F)(F)F)cc1` (stereo not drawn)?
ALR H2O2 inh: 69.9; LANA-H2B inh: 2.6; rCAG RNA binder: 56.3*; Rtt109 HAT inh: -2.2; ABHD5 PLIN5 PPI: 1.8; PRMT1 FP inh: 1.1; rCAG bind conf: 50.8*; DNA CAG counter: 14.4*

What do the screens show for `CC(C)c1ccc(N2C(=O)NC(=O)/C(=C\C=C\c3ccco3)C2=O)cc1`?
ALR H2O2 inh: 18.8; LANA-H2B inh: 3.5; rCAG RNA binder: 44.0*; PRMT1 FP inh: 17.9; rCAG bind conf: 31.0; DNA CAG counter: 12.5*

Results for Cc1noc(C)c1COc1ccc(C(=O)NCC2(N(C)C)CCCCC2)cc1 ?
rCAG RNA binder: -0.1; ABHD5 PLIN5 PPI: 4.9; PRMT1 FP inh: -2.8

What do the screens show for `Cc1ccc(C(=O)NCCN2CCC3(CC2)C(=O)NCN3c2ccccc2)cc1`?
rCAG RNA binder: 3.3; PRMT1 FP inh: -3.1

Results for O=S(=O)(c1cc(Cl)cc(Cl)c1)N1Cc2cc(-c3ccccc3)ccc2-n2nncc2C1 ?
rCAG RNA binder: 0.5; ABHD5 PLIN5 PPI: 0.4; PRMT1 FP inh: 8.8

Results for COc1ccc(CN2C(=O)NC(=O)/C(=C\c3ccco3)C2=O)cc1 ?
ALR H2O2 inh: 1.9; LANA-H2B inh: 4.6; rCAG RNA binder: 43.1*; Rtt109 HAT inh: 2.8; ABHD5 PLIN5 PPI: -8.3; PRMT1 FP inh: 16.5; rCAG bind conf: 31.4; DNA CAG counter: 12.4*

How did CC12CCC(=O)CC1CCC1C2C(=O)CC2(C)C1CCC2(C)O (stereo not drawn) do in these assays?
rCAG RNA binder: -0.2; Rtt109 HAT inh: 0.9; ABHD5 PLIN5 PPI: 3.2; PRMT1 FP inh: -1.1

Results for O=C1NC(=O)N(Cc2ccccc2)C(=O)/C1=C/C=C/c1ccco1 ?
ALR H2O2 inh: 97.6*; LANA-H2B inh: 0.5; rCAG RNA binder: 44.8*; Rtt109 HAT inh: -3.7; ABHD5 PLIN5 PPI: 16.7; PRMT1 FP inh: 23.4*; rCAG bind conf: 17.3; DNA CAG counter: 8.5*

What do the screens show for `CS(=O)(=O)c1ccc(C2=C(CNC(=O)c3nccs3)[C@H]3CC[C@@H](C2)N3CCOc2ccccc2)cc1`?
rCAG RNA binder: 2.6; ABHD5 PLIN5 PPI: 8.1; PRMT1 FP inh: -5.8

What do the screens show for `COP(=O)(C(=O)Nc1ccccc1)C(CC(C)C)NC(=O)OCc1ccccc1` (stereo not drawn)?
rCAG RNA binder: -0.4; PRMT1 FP inh: -2.1

What do the screens show for `CC[C@H]1CN(C)CCc2c([nH]c3ccccc23)C(=O)C[C@@H]1/C(=C\OC)C(=O)OC`?
ALR H2O2 inh: -15.7; LANA-H2B inh: 3.5; rCAG RNA binder: 0.5; Rtt109 HAT inh: 5.3; ABHD5 PLIN5 PPI: -2.4; PRMT1 FP inh: -2.4

How did OC1CN2CCCC(O)C2C1O (stereo not drawn) do in these assays?
rCAG RNA binder: 0.2; PRMT1 FP inh: -0.3

What do the screens show for `CCN(CC)c1ccccc1`?
ALR H2O2 inh: -3.5; LANA-H2B inh: -6.3; rCAG RNA binder: 2.2; Rtt109 HAT inh: 5.9; ABHD5 PLIN5 PPI: 3.0; PRMT1 FP inh: -2.6

Results for CN(C)[C@@H]1C(=O)C(C(N)=O)=C(O)[C@@]2(O)C(=O)C3=C(O)c4c(O)cccc4[C@@](C)(O)[C@H]3[C@H](O)[C@@H]12 ?
ALR H2O2 inh: -21.0; LANA-H2B inh: -11.7; rCAG RNA binder: 69.6*; Rtt109 HAT inh: -14.1; ABHD5 PLIN5 PPI: -5.9; PRMT1 FP inh: 61.2*; rCAG bind conf: 67.2*; DNA CAG counter: 34.1*

Results for Cc1cc(Br)ccc1N1C(=O)CC(=O)NC1=O ?
ALR H2O2 inh: 85.4*; LANA-H2B inh: 2.6; rCAG RNA binder: 40.3*; Rtt109 HAT inh: 7.8; ABHD5 PLIN5 PPI: 9.2; PRMT1 FP inh: 6.0; rCAG bind conf: 4.5; DNA CAG counter: 3.0
